# Experimental data published in PubChem BioAssay (NCATS).
# Results filed as inconclusive are left out. Calls of active or inactive are those of the source. The call rests on the fitted dose curve; in most records, active means well fitted cell-killing curve with a large enough effect; inconclusive means small, poorly fitted or top-dose-only effect, or effect the other way; inactive means no such curve, though single readings can be large or run the other way.
# Test: Quantitative High-Throughput drug screen in 47 multiple myeloma cell lines against the NCATS MIPE library collection: VP6_DJ cell viability assay (AID 1919867); further: nearly all actives have a fitted effect of over 40% in size
# Settings: ATP luminescence, 48 h; series mostly up to 45.8 µM; viability (% of DMSO): at the top concentration
# In short: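 ATP-based CellTiter-Glo luminescence after 48 h drug exposure (37 °C, 5% CO2) of 500 myeloma cells per well. DMSO-only wells set 100% viability, media-only wells 0%; MIPE 4.0 library added by pin tool.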
# Potency means the concentration at half of the fitted maximal effect.
SMILES,viability (% of DMSO),Potency
c1cc(CN2CCCNCCNCCCNCC2)ccc1CN1CCCNCCNCCCNCC1,130% (inactive),–
C=CC(=O)N1CCc2ccc(-n3c(=O)ccc4cnc5ccc(-c6cnn(C)c6)cc5c43)cc21,–,2960 nM (active)
NC[C@H]1O[C@H](O[C@H]2[C@@H](O)[C@@H](O[C@H]3O[C@H](CO)[C@@H](O)[C@H](N)[C@@H]3O)[C@H](N)C[C@@H]2N)[C@H](N)C[C@H]1O,137% (inactive),–
Oc1cc(-c2nc(-c3ccccc3)[nH]c2-c2ccncc2)ccc1Cl,–,3720 nM (active)
O=c1[nH]c(=O)n([C@H]2C[C@@H](O)[C@@H](CO)O2)cc1C=CBr,106% (inactive),–
COC[C@H](NC(=O)c1cnc(C)s1)C(=O)N[C@@H](COC)C(=O)N[C@@H](Cc1ccccc1)C(=O)[C@@]1(C)CO1,–,66.2 nM (active)
CN(C)CCN1C(=O)c2cccc3cc(N)cc(c23)C1=O,–,14800 nM (active)
CCNC(=O)Nc1ccc(-c2nc3c(c(N4CCOC[C@H]4C)n2)CCN(C2COC2)C3)cc1,–,1050 nM (active)
COc1cc([C@@H]2c3cc4c(cc3[C@@H](O[C@@H]3O[C@@H]5CO[C@@H](c6cccs6)O[C@@H]5[C@H](O)[C@@H]3O)[C@H]3COC(=O)[C@H]23)OCO4)cc(OC)c1O,–,469 nM (active)
CCOC(=O)[C@H](CCc1ccccc1)N[C@@H](C)C(=O)N1[C@@H](C(=O)O)C[C@H]2CCC[C@@H]21,–,6620 nM (active)
CC(C)c1cnn2c(NCc3ccccc3)cc(NCCCCCCN)nc12,–,11800 nM (active)
O=C(CCCCCCC(=O)Nc1cccnc1)NO,–,1480 nM (active)
COc1cc([C@@H]2c3cc4c(cc3[C@H](O)[C@H]3COC(=O)[C@@H]23)OCO4)cc(OC)c1OC,–,296 nM (active)
NC(=O)N1CCC(CC(=O)N2CCC([C@H]3c4ncc(Br)cc4CCc4cc(Cl)cc(Br)c43)CC2)CC1,–,13200 nM (active)
CC(C)NC[C@@H](C(=O)N1CCN(c2ncnc3c2[C@H](C)C[C@H]3O)CC1)c1ccc(Cl)cc1,–,833 nM (active)
C[C@H](NCc1ccc(OCc2cccc(F)c2)cc1)C(N)=O,–,2350 nM (active)
O=C(c1ccc(F)cc1)N1CCC[C@H](c2nc(-c3ccc(F)cc3)no2)C1,140% (inactive),–
COc1cccc2c1C(=O)c1c(O)c3c(c(O)c1C2=O)C[C@@](O)(C(=O)CO)C[C@@H]3O[C@H]1C[C@H](N)[C@H](OC2CCCCO2)[C@H](C)O1 (some centres undefined),–,5260 nM (active)
Nc1nc(N)c2nc(-c3cccc(O)c3)c(-c3cccc(O)c3)nc2n1,–,3320 nM (active)
